{
  "source": "the supplement of paper PMC13380429",
  "data": [
    {"system": "Vero E6 infected with SARS-CoV-2", "assay": "morphology score (similarity to uninfected cells); higher = more like uninfected cells", "settings": "24 h", "values": [
      {"smiles": "O=C1c2ccccc2-n2c1nc1ccccc1c2=O", "note": "[tryptanthrin] (10 µM)", "morphology score": 0.145},
      {"smiles": "Cn1c(=O)n(-c2ccc(C(C)(C)C#N)cc2)c2c3cc(-c4cnc5ccccc5c4)ccc3ncc21", "note": "(10 µM)", "morphology score": 0.0712},
      {"smiles": "N#Cc1cc(NC(=O)C(=O)O)c(Cl)c(NC(=O)C(=O)O)c1", "note": "[lodoxamide] (10 µM)", "morphology score": -0.0976},
      {"smiles": "COc1ccc(C(=O)c2c(C)n(CCN3CCOCC3)c3ccccc23)cc1", "note": "[pravadoline] (10 µM)", "morphology score": 0.0547},
      {"smiles": "COc1ccc(-c2cc(=O)c3c(O)cc(O[C@@H]4O[C@H](CO[C@@H]5O[C@@H](C)[C@H](O)[C@@H](O)[C@H]5O)[C@@H](O)[C@H](O)[C@H]4O)cc3o2)cc1O", "note": "[diosmin] (10 µM)", "morphology score": -0.119},
      {"smiles": "CC(=O)OCC(=O)[C@@]1(O)CC[C@H]2[C@@H]3CCC4=CC(=O)CC[C@]4(C)[C@H]3C(=O)C[C@@]21C", "note": "[cortisone-acetate] (10 µM)", "morphology score": -0.0698},
      {"smiles": "COc1cc2c(cc1O)CC[C@@H]1[C@@H]2CC[C@]2(C)[C@@H](O)CC[C@@H]12", "note": "[2-methoxyestradiol] (0.833333 µM)", "morphology score": 0.00558},
      {"smiles": "CC[C@@H](Nc1c(Nc2cccc(C(=O)N(C)C)c2O)c(=O)c1=O)c1ccc(C)o1", "note": "[navarixin] (10 µM)", "morphology score": -0.0629},
      {"smiles": "c1ccc(CN(CC2=NCCN2)c2ccccc2)cc1", "note": "[antazoline] (10 µM)", "morphology score": -0.22},
      {"smiles": "CC1(C)O[C@@H]2C[C@H]3[C@@H]4CCC5=CC(=O)CC[C@]5(C)[C@@]4(F)[C@@H](O)C[C@]3(C)[C@]2(C(=O)CCl)O1", "note": "[halcinonide] (10 µM)", "morphology score": 0.157}
    ]}
  ]
}
